Values without a mark were called inactive. Calls come from the whole dose curve.
% is set by controls: 0 for no effect and ±100 for the full control effect.

This assay in a line: qHTS assay to identify small molecule agonists of the estrogen related receptor (ERR) signaling pathway from Tox21 library (AID 1224849). Note: nearly all actives have a fitted effect of over 15% in size. The settings on record: ERR reporter cell line, ONE-Glo luciferase, 18 h; at 92.4 µM (top of the series) unless noted. The source says: National Center for Advancing Translational Sciences [NCATS]
NIH Chemical Genomics Center [NCGC]
U.S. Environmental Protection Agency [EPA]
National Institutes of Environmental Health Sciences [NIEHS]
National Toxicology Program [NTP]
Estrogen related receptors (ERRs), the first orphan nuclear receptors discovered, play an important role in the control of cellular energy metabolism. ERRs are required for high-energy production in response to the environmental challenges. ERR-alpha was also identified as an adverse marker for breast cancer progression; ERR-alpha-positive tumors have a poor prognosis. To screen and to identify environmental compounds that perturb the ERR signaling pathways could provide valuable information for potential therapeutic or preventive measures in the treatment of metabolic disease. For identifying ERR agonists, ERR cell line (provided by NTP) has been used to screen Tox21 10K library.
The ERR cells were dispensed at 2,000 cells/5 ul/well in 1536-well white plates using a Multidrop dispenser. After the assay plates were incubated at a 37 C/5% CO2 incubator for 6 hours, 23 nL of compounds dissolved in DMSO, positive and negative controls or DMSO only was transferred to the assay plate by a pin tool. The plates were incubated at 37 C for 18 hours. 4 ul/well of One-Glo reagent was added into the assay plates using a Flying Reagent Dispenser. After 30-minute incubation at room temperature, the luminescence intensity in the plates was measured using a ViewLux plate reader.
(In general: In qHTS, concentration-response curves come from the screen itself.)
On to `NC(=O)Nc1ccc(Cl)cc1`, for which the activity change, positive = activation is 0.227%.

As to `CC1CC(=O)NN=C1c1ccc(NCC(C)(C)NCC(O)COc2cc(Cl)ccc2C#N)cc1` (stereo not given), the activity change, positive = activation was -15% [at 42.5 µM].

With `CO[C@H]1O[C@H](CO)[C@@H](O)[C@H](O)[C@H]1O`, the activity change, positive = activation is 10.5%.

`CSc1ccc(Oc2ccc(S(N)(=O)=O)cc2CN(C)C)cc1C`: the activity change, positive = activation is -34.7%.

`Cc1ccc(/C=N/n2c(-c3ccccc3)csc2=S)cc1`: the activity change, positive = activation was 4.75% [at 42.5 µM].

Take `CCOC(=O)c1ccccc1OC`: the activity change, positive = activation is -0.575%.

Take `Cc1cc2nc3ccc(=[N+](C)C)cc-3sc2cc1N`: the activity change, positive = activation is -65.1% [at 42.5 µM].

`O=c1[nH]c2ccc(S(=O)CCN3CCC(Cc4ccc(F)cc4)CC3)cc2o1` (stereo not given): the activity change, positive = activation was -29.7%.

As to `CCC(Cc1ccccc1)(C(=O)c1ccc(N2CCOCC2)cc1)N(C)C` (stereo not given), the activity change, positive = activation is -33.5%.

As to `CC(C)(C)CC(C)(C)c1ccc(OCCO)cc1`, the activity change, positive = activation is -58.8%.

Take `O=C(CCC1CCN(Cc2ccccc2)CC1)c1ccc2c(c1)NCCCC2`: the activity change, positive = activation is -36% [at 42.5 µM].

Turning to `COc1cc2c(N3CCN(C(=O)Nc4ccc(OC(C)C)cc4)CC3)ncnc2cc1OCCCN1CCCCC1`, the activity change, positive = activation was -32.4% [at 42.5 µM].

Take `Cc1nc2ccccc2s1`: the activity change, positive = activation is 1.14%.

Regarding `CC(C)OCC1CO1` (stereo not given), the activity change, positive = activation was -0.395%.

In the case of `COC(OC)(C(=O)c1ccccc1)c1ccccc1`, the activity change, positive = activation was -3.37%.

For `OC(CCCN1CCCCC1)(c1ccccc1)c1ccccc1`, the activity change, positive = activation is 2.99% [at 42.5 µM].

`CCCOc1ccc(S(=O)(=O)N2CCN(CC)CC2)cc1-c1nc2c(CC)n(Cc3ccccn3)nc2c(=O)[nH]1`: the activity change, positive = activation is -21.4%.

Take `OC/C(Br)=C(\Br)CO`: the activity change, positive = activation was 1.63%.

As for `CN1Cc2cc(C(=O)N3CCC(C4CCNCC4)CC3)ccc2N[C@@H](CC(=O)O)C1=O`, the activity change, positive = activation was 7.88% [at 42.5 µM].

Regarding `c1ccc(COCc2ccccc2)cc1`, the activity change, positive = activation was 0.496%.

For the molecule `Cc1ccc(Nc2nccc(N(C)c3ccc4c(C)n(C)nc4c3)n2)cc1S(N)(=O)=O`, the activity change, positive = activation was -54.4% [at 42.5 µM].

For `Cc1oc(C)c(C(=O)Nc2ccccc2)c1C`, the activity change, positive = activation is -47.2%.

With `c1cnc2c(n1)CCCC2`, the activity change, positive = activation is 3.42%.

With `Cc1nc2ccccn2c(=O)c1CCN1CCC(C(=O)c2ccc(F)cc2)CC1`, the activity change, positive = activation was -25.4% [at 42.5 µM].

For `O=C(CS)OCCOC(=O)CS`, the activity change, positive = activation was -27.9%.

For the molecule `COc1ccc(CCC(=O)c2c(O)cc(O[C@@H]3O[C@H](CO)[C@@H](O)[C@H](O)[C@H]3O[C@@H]3O[C@@H](C)[C@H](O)[C@@H](O)[C@H]3O)cc2O)cc1O`, the activity change, positive = activation is 1.69%.

Regarding `CC(=O)[C@H]1CC[C@H]2[C@@H]3C[C@H](C)C4=CC(=O)CC[C@]4(C)[C@H]3[C@@H](O)C[C@]12C`, the activity change, positive = activation is -35.5% [at 42.5 µM].

`NC(=O)Cn1c(=O)cc(CCN2CCN(c3nccc4sccc34)CC2)c2ccc(F)cc21`: the activity change, positive = activation is -34.9%.

Regarding `CCCCCCCCCCCC(=O)[O][Sn]([CH2]CCC)([CH2]CCC)[O]C(=O)CCCCCCCCCCC`, the activity change, positive = activation was -11.3% [at 42.5 µM].

On to `CC(=O)Nc1ccccc1C`, for which the activity change, positive = activation is -0.329%.

In the case of `CC1(C)C(=O)N(Br)C(=O)N1Cl`, the activity change, positive = activation was 1.48%.

As to `CCCc1c(OCCCOc2ccc(OCC(=O)O)cc2)ccc(C(C)=O)c1O`, the activity change, positive = activation was -8.13%.

Regarding `Cc1cc(S(=O)(=O)O)ccc1N=Nc1c(O)ccc2ccccc12`, the activity change, positive = activation is -1.94%.

For the molecule `CCCCC(=O)O[C@]1(C(=O)CO)[C@@H](C)C[C@H]2[C@@H]3CCC4=CC(=O)C=C[C@]4(C)[C@@]3(F)[C@@H](O)C[C@@]21C`, the activity change, positive = activation is -45.4%.

Regarding `CN(C)CCOC1=Cc2ccccc2Sc2ccc(Cl)cc21`, the activity change, positive = activation was -11.9% [at 42.5 µM].

Turning to `COc1cc2[nH]c(=O)[nH]c(=O)c2cc1OC`, the activity change, positive = activation is 2.16% [at 42.5 µM].

On to `N#C/C(=C1/SC[C@@H](c2ccc(Cl)cc2Cl)S1)n1ccnc1`, for which the activity change, positive = activation was -40.9% [at 42.5 µM].

In the case of `C[C@]12CCC(=O)C=C1C=C[C@@H]1[C@@H]2CC[C@@]2(C)[C@H]1CC[C@@]21CCC(=O)O1`, the activity change, positive = activation is -28.3% [at 42.5 µM].

In the case of `CCCOC(=O)c1ccc(N)cc1`, the activity change, positive = activation is -13.8% [at 42.5 µM].

For `COC(=O)c1cc(S(N)(=O)=O)ccc1OC`, the activity change, positive = activation is -0.548% [at 42.5 µM].
